In PubChem BioAssay (NCI):
This is part of a sample that, as a whole, favours compounds with a hit. Of some 83,000 tested, about 20% had one in any assay.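 Note: values are percent growth. 100 is the growth of untreated cells, values between 100 and 0 indicate rising inhibition; between -100 and 0 indicates cell death.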 Values without a mark were called inactive. The source made the active and inactive calls. The calls were made as follows: active = growth percent below 10; inactive = the rest.

Assays:
Assay in all cases: NCI-60 one-dose screen, 48 h (100 = growth as untreated, 0 = no growth, -100 = all killed)
Conditions in all cases: 10 µM unless noted
T-47D breast = test system: T-47D breast
BT-549 breast = test system: BT-549 breast
MDA-MB-435 melanoma = test system: MDA-MB-435 melanoma
SW-620 colon = test system: SW-620 colon
MCF7 breast = test system: MCF7 breast
HCT-116 colon = test system: HCT-116 colon
HCC-2998 colon = test system: HCC-2998 colon
KM12 colon = test system: KM12 colon

Row | Compound | growth (T-47D breast) | growth (BT-549 breast) | growth (MDA-MB-435 melanoma) | growth (SW-620 colon) | growth (MCF7 breast) | growth (HCT-116 colon) | growth (HCC-2998 colon) | growth (KM12 colon)
1 | N#Cc1c(N)n(CCNC(=O)c2ccccc2)c2nc3ccccc3nc12 | 95.4% | 140% | 95.9% | 123% | 109% | 102% | 97.4% | 114%
2 | COc1cc(-c2nn(C)nc2-c2cc3ccccc3s2)cc(OC)c1OC | 56.5% | 18.8% | -41% (active) | 26.7% | 17% | 15.9% | 49.4% | 19.5%
3 | COC(=O)[C@]12CCC(C)(C)C[C@H]1[C@H]1C(=O)C[C@@H]3[C@@]4(C)c5c([nH]c6ccccc6c5=O)C(C)(C)[C@@H]4CC[C@@]3(C)[C@]1(C)CC2 | 52.6% | 76.4% | 57.5% | 71.2% | 44.5% | 33.8% | 72.3% | 72.9%
4 | C#CCOc1ccc2ncnc(NCc3cccc(NC(=O)CCl)c3)c2c1 | 33.2% [8.25 µM] | 46.6% [8.25 µM] | 53.4% [8.25 µM] | 19.9% [8.25 µM] | 15.5% [8.25 µM] | 14.6% [8.25 µM] | 99.7% [8.25 µM] | 59.7% [8.25 µM]
5 | COc1cc(C=Nc2oc(-c3ccccc3)c(-c3ccccc3)c2C#N)cc(CN2CCCCC2)c1O | 86.8% | 111% | 103% | 104% | 94% | 95% | 102% | 100%
6 | Cc1[nH]c(-c2ccc3cc[nH]c3c2)c2c1C(=O)CCCC2 | 32.1% | 68.3% | 25.2% | 73.9% | 19.5% | 38.9% | 57.7% | 47.8%
7 | CC1=C[C@H]2c3c(c(O)c(O)c4oc(-c5ccccc5)cc(=O)c34)[C@H](c3cc(O)c(O)c4oc(-c5ccccc5)cc(=O)c34)[C@H]2C(C)(C)C1 | 4.7% (active) | 0.289% (active) | -32.9% (active) | 7.43% (active) | 9.62% (active) | -56.3% (active) | 0.939% (active) | -14.9% (active)
8 | C#CC(F)(F)[C@]1(O)CC[C@H]2[C@@H]3CCC4=CC(=O)CCC4=C3[C@@H](c3ccc(C(C)=O)cc3)C[C@@]21C | 58.4% | 106% | 102% | 81.1% | 58% | 94.9% | 108% | 29.8%
9 | COc1ccc(-n2nc(C)c3c(Nc4ccc(NC(=O)Nc5ccc(Cl)c(C(F)(F)F)c5)cc4)ncnc32)cc1 | 1.89% (active) | 17.2% | -9.88% (active) | 14.3% | 1.4% (active) | 7.03% (active) | 15.6% | 6.08% (active)
10 | Cn1cc(-c2nonc2-c2cn(C)c3ccc(F)cc23)c2cc(F)ccc21 | 64.7% | 68.6% | -4.48% (active) | 22.2% | 27.9% | 28.2% | 73% | 33%
11 | O=C1c2ccccc2OC=C(c2ccccc2)N1CCCCNc1ccc(S(=O)(=O)Nc2ncccn2)cc1 | 88.8% | 100% | 105% | 99.3% | 93.7% | 96.1% | 111% | 97.5%
12 | OC(c1cc2cc(Cl)c(Cl)cc2c2cc(C(F)(F)F)ccc12)C1CCCCN1 (stereo not drawn) | -78.6% (active) | 76.4% | -73.9% (active) | -74% (active) | -87.3% (active) | -87.3% (active) | -80.9% (active) | -91.1% (active)
13 | O=C(/C=C/c1cccc([N+](=O)[O-])c1)c1ccc(O)c(CN2CCN(c3cc4c(cc3F)c(=O)c(C(=O)O)cn4C3CC3)CC2)c1 | 10.9% | 6.04% (active) | 11.2% | -43% (active) | 1.85% (active) | -59.5% (active) | 35.5% | -12.2% (active)
14 | COc1ccc(S(=O)(=O)N2CCCCCC2)cc1NC(=O)c1[nH]c(C)c2c1CCCCC2=O | 9.29% (active) | 42.2% | 25.6% | 60.8% | 17.9% | 23.8% | 20.2% | 32.8%
15 | CC(=O)O[C@H]1CC[C@]2(C)[C@H]3CC=C4[C@@H]5CC(C)(C)CC[C@]5(C(=O)NCCNCCN)CC[C@@]4(C)[C@]3(C)CC[C@H]2C1(C)C | -46.5% (active) | 92.8% | -55.5% (active) | -84.6% (active) | -90.7% (active) | -91.2% (active) | -92.1% (active) | 19.7%
16 | O=C(COc1ccc(/C=C2\CSc3ccccc3C2=O)cc1)Nc1nccs1 | 90% | 112% | 65.4% | 17.3% | 6.72% (active) | 48.2% | 103% | 13.8%

Row | Compound | growth (T-47D breast) | growth (BT-549 breast) | growth (MDA-MB-435 melanoma) | growth (SW-620 colon) | growth (MCF7 breast) | growth (HCT-116 colon) | growth (HCC-2998 colon) | growth (KM12 colon)
17 | Cc1cc(NS(=O)(=O)c2ccc(-c3cnc(C4CC4)o3)cc2)ccc1Cl | 32.4% | 28.8% | 0.57% (active) | 21.7% | 11.1% | 13.3% | 25.1% | 27%
18 | Nc1ccc(-c2cc3c(Nc4ccc(Oc5cccc(C(F)(F)F)c5)c(Cl)c4)ncnc3s2)cc1 | 43.8% | 73% | 70.3% | 101% | 34.7% | 67.9% | 69% | 44.5%
19 | CN1CCN(Cc2ccc(NC(=O)c3cncc(C#Cc4cncn5ccnc45)c3)cc2C(F)(F)F)CC1 | 98.9% | 60.8% | 36.2% | 32.2% | 55.9% | 7.73% (active) | 47.6% | 19.7%
20 | Cc1c(/C=C/[N+](=O)[O-])ccc2c1[nH]c1ccccc12 | 78.1% | 59.2% | -11.2% (active) | 77.7% | -11.9% (active) | -97.8% (active) | -30.7% (active) | 52.4%
21 | COc1ccc(-c2nc3ccc(-c4nc5ccc(N6CCN(C)CC6)cc5[nH]4)cc3[nH]2)cc1OC | 28.3% | 63% | 41.9% | 49.2% | 21.1% | 23.5% | 77.7% | 97.8%
22 | O=C(Cn1cccc(Nc2ccccc2)c1=O)Nc1ccccc1 | 93.9% | 106% | 97.3% | 102% | 96.1% | 98.6% | 109% | 110%
23 | COc1cc2c(cc1-c1c(C)noc1C)ncc1nc(-c3ccccn3)n([C@H](C)COC(F)F)c12 | 35.2% | 57.7% | 46.4% | 65.1% | 19.7% | 35.5% | 49% | 47.4%
24 | N#Cc1c(-c2ccc(Cl)cc2)nc(N/N=C/c2cccc(Br)c2)nc1N1CCOCC1 | 67.5% | 101% | 104% | 31.5% | 72.5% | 61.5% | 96.1% | 94.9%
25 | CCCN1CCN(c2ccc3nc(-c4ccc5nc(-c6ccc(OCC)cc6)[nH]c5c4)[nH]c3c2)CC1 | 47.2% | 71.2% | 27.6% | -83.7% (active) | -69.7% (active) | -89.8% (active) | -96.9% (active) | 42.8%
26 | CCc1nc(N)nc(N)c1C#CC(C)c1ccc(-c2ccncc2)cc1Cl (stereo not drawn) | 24% | 23.3% | 22.1% | 20.8% | 14.2% | 13.6% | 25.4% | 12.7%
27 | COc1cc2nc(N3CCCC3)nc(NCC3CCCCC3)c2cc1OC | -49.9% (active) | 42.6% | -72.3% (active) | -41.6% (active) | -78.8% (active) | -65.2% (active) | -60.1% (active) | 75.4%
28 | C=C1c2nc3ccccc3n2C=C(c2cccc(Cl)c2)N1Cc1ccc(OC)cc1 | -22.5% (active) | -1.26% (active) | -32.3% (active) | 20.6% | 4.64% (active) | 12.8% | 25.7% | 13%
29 | CSc1ccc(-c2ccccc(=O)c2O)cc1 | 27% | 29.7% | 23.5% | 29.2% | 15.8% | 20% | 44% | 23.1%
30 | CC(=O)c1nc2ccccc2n1CC(=O)c1cccc(Cl)c1 | -11.3% (active) | 34.9% | -27.4% (active) | 23% | 1.85% (active) | 5.82% (active) | 29.9% | 8.72% (active)
31 | O=c1nc2oc3ccc4ccccc4c3cc-2s1 | 12.6% | 49% | -58.5% (active) | 20.8% | 19.3% | 21.1% | 51.4% | 19.5%
